# Measured values as given in PubChem BioAssay AID1878 (Sanford-Burnham Center for Chemical Genomics, 2009).
# Out of some 1,000 compounds screened, about 200 (20%) were called active. Cut-off read from the data, not from the text of the source: active = inhibition above about 55%; inactive = the rest. Only a sample is shown. Entries with a potency or affinity are not part of this list.
# Target: Dual specificity protein phosphatase 3 (Homo sapiens) (UniProt P51452)
# Assay: VHR1 phosphatase inhibitors, biochemical (AID 1878)
# Settings: recombinant VHR phosphatase, fluorogenic substrate; at 13.3 µM; stronger effect = higher value
# Chain of Dual specificity protein phosphatase 3 (Homo sapiens) (P51452 whole entry, looked up): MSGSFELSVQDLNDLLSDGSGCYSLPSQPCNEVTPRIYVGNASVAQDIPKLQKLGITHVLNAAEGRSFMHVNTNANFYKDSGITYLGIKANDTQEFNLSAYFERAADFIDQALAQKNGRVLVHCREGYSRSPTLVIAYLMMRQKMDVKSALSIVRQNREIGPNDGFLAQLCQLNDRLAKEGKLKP
row,SMILES,inhibition
1,COc1ccc(NC(=O)CN2C(=O)/C(=C3\SC(=S)N(CCC(=O)O)C3=O)c3ccccc32)cc1,74.7% (active)
2,O=C(CSc1nc2ccccc2n1CCc1ccccc1)c1ccc(O)c(O)c1,98.7% (active)
3,CC(C)NC(=O)CN1C(=O)CSc2ccc(S(=O)(=O)N3CCCC3)cc21,15.9% (inactive)
4,Cc1ccc(-c2nn3c(C)nnc3s2)cc1NC(=O)c1ccc(-c2ccc(Cl)cc2Cl)o1,99.7% (active)
5,CCC1CCCCN1CCCNC(=O)c1cn(C)c2ccc(S(=O)(=O)N3CCOCC3)cc2c1=O (configuration not stated),-9.8% (inactive)
6,CCOC(=O)c1cc(/C(C)=N/OC(=O)c2ccc(C(C)(C)C)cc2)on1,0.2% (inactive)
7,CN(C(=O)COC(=O)c1cc(-c2ccco2)nc2ccccc12)C1CCS(=O)(=O)C1 (configuration not stated),98.4% (active)
8,COc1ccc(O)c(CN2CCN(CCCc3ccccc3)C(CCO)C2)c1 (configuration not stated),-8% (inactive)
9,CCC1CCCCN1C(=O)c1ccc(OC2CCN(C(=O)CCOC)CC2)cc1 (configuration not stated),-6.7% (inactive)
10,CC(=O)NC(Cc1ccc(F)cc1)C(=O)NC1CCN(S(=O)(=O)c2ccccc2)CC1 (configuration not stated),41% (inactive)
11,C/C(=N\NC(=O)c1cc(O)cc(O)c1)c1ccc(NC(=O)Cc2ccccc2)cc1,96.6% (active)
12,CN(c1ccccc1)S(=O)(=O)c1nnc(NC(=O)C2CCCCC2)s1,-1.3% (inactive)
13,CC(=O)c1ccc(NC(=O)CSc2nc(C)cc(C)c2C(N)=O)cc1,-9.9% (inactive)
14,CC1(C(=O)O)CCC(C(=O)NC2CCCCCC2)C1(C)C (configuration not stated),-1.3% (inactive)
15,COC(=O)c1ccnc(/C=N/O)c1,9.3% (inactive)
16,Nc1c(C(=O)NC2CC2)sc2nc3c(c(-c4ccco4)c12)CC/C3=C/c1ccco1,11.4% (inactive)
17,CCOc1ccccc1C(=O)NC1CC2CCCC(C1)N2Cc1ccc(C)cc1 (configuration not stated),9.8% (inactive)
18,COCCn1c(SCC(=O)N2CCCC(C)C2)nnc1-c1ccco1 (configuration not stated),-3.4% (inactive)
19,Fc1cccc(/C=N/n2c(C3CCCCC3)n[nH]c2=S)c1,0.6% (inactive)

row,SMILES,inhibition
1,O=C(Cn1cnc2c(oc3nc4c(cc32)CCCC4)c1=O)Nc1cccc(Cl)c1,37.7% (inactive)
2,CCn1c(C)c(C)c2cc(C(=O)NCCCN3CCCCC3C)ccc21 (configuration not stated),-4.1% (inactive)
3,COc1ccccc1CN1CCCC(CN(CCN(C)C)C(=O)C2CCCC2)C1 (configuration not stated),-18.4% (inactive)
4,CCOc1ccccc1NC(=O)c1nnn(CC(=O)Nc2ccc3c(c2)OCO3)c1N,-0.3% (inactive)
5,Cc1cc(C)c(S(=O)(=O)Cc2ccccc2)c(Cl)n1,7.3% (inactive)
6,CC1CCN(CCNC(=O)C2CCCN(c3ncnc4c3nc3n4CCCCC3)C2)CC1 (configuration not stated),7.1% (inactive)
7,Cc1nc2sccn2c(=O)c1S(=O)(=O)Nc1ccc(N2CCN(S(C)(=O)=O)CC2)cc1,-12.5% (inactive)
8,CCn1c(=O)n(CC)c2cc(N3CCCC3)c(NC(=O)c3ccccc3F)cc21,-2.4% (inactive)
9,Cc1ccc(S(=O)(=O)NC2CCCCCC2)cc1C(N)=O,-4.2% (inactive)
10,CCN(CC(=O)Nc1ccc2c(c1)OCCO2)C(=O)COc1ccc(C)cc1,7.4% (inactive)
11,COc1ccc(Br)cc1S(=O)(=O)N1CCCc2ccccc21,-6.5% (inactive)
12,Cc1ccc(S(=O)(=O)N(C)C)cc1NC(=O)COC(=O)/C=C/c1cnc2ccccc2n1,10.1% (inactive)
13,CN(CCCNC(=O)CCc1cn(C)c2ccccc12)C1CCCCC1,-3.3% (inactive)
14,CC1=C(C(=O)OC(C)C)C(c2ccc(Cl)cc2)n2c(s/c(=C\c3ccc(OCC(=O)O)cc3)c2=O)=N1 (configuration not stated),97.4% (active)
15,COc1cc(C(=O)OC2C[C@H]3CC[C@@H](C2)N3C)ccc1O (some centres not stated),-1.1% (inactive)
16,CC1CC(C)CN(CCCNC(=O)CCC(=O)N2CC(C)Oc3ccccc32)C1 (configuration not stated),-2.6% (inactive)
17,Cc1ccccc1S(=O)(=O)Cc1ccc(C(=O)NCCCN2CCCC2)o1,-7.1% (inactive)
18,CCOc1ccccc1CN1CCC(n2nccc2NC(=O)C2CCCC2)CC1,-19.2% (inactive)
19,N=C1/C(=C\c2ccc(-c3cccc(C(=O)O)c3)o2)C(=O)N=C2SC=C(c3ccccc3)N12,88.1% (active)

row,SMILES,inhibition
1,C/C(=N\NC(=O)c1nnn(-c2nonc2N)c1C)c1ccc(OCc2ccccc2)cc1,8.6% (inactive)
2,COCCN(C(=O)c1ccc(OC2CCN(S(=O)(=O)N(C)C)CC2)cc1)C(C)C,-6.4% (inactive)
3,Cc1cccc(NC(=O)c2cc(-c3ccc(C)c(C)c3O)n[nH]2)c1,8.4% (inactive)
4,CSc1ncc(C(=O)Nc2cc(C)ccc2C)c(C)n1,-5.1% (inactive)
5,CCN(CC)CCC(=O)N1c2ccccc2CCc2ccc(NC(=O)OC(C)C)cc21,3.9% (inactive)
6,CC(=O)COC(=O)C1=NN(c2ccccc2)C(=O)CC1,8.8% (inactive)
7,CC1CCCN(CCCNC(=O)C2CCN(S(=O)(=O)N3CCC4(CC3)OCCO4)CC2)C1 (configuration not stated),2.1% (inactive)
8,COc1cc(C(=O)N2CCc3ccccc32)c([N+](=O)[O-])cc1OC,26.5% (inactive)
9,Cc1ccc(N2C(=O)c3ccccc3C2=O)nc1,-3.1% (inactive)
10,CN(c1ccc(C(=O)N2CCCCC2)cc1)S(C)(=O)=O,27% (inactive)
11,N#Cc1c(-c2cccs2)nc(SCC(=O)c2ccc(Br)cc2)[nH]c1=O,95.4% (active)
12,Cc1ccc(-n2cccc2/C=C2\C(=N)N3N=C(c4ccco4)SC3=NC2=O)cc1,98.9% (active)
13,Nc1nonc1-c1nc2ccccc2n1CC(=O)N/N=C/c1ccc(-c2cccc(C(=O)O)c2)o1,73.2% (active)
14,O=C(CSc1n[nH]c(-c2ccccc2O)n1)NC1CCCCC1,2.6% (inactive)
15,COc1ccc(NC(=O)NCCN2CCCCC2)cc1,-10.3% (inactive)
16,CC(=O)c1ccc(NC(=O)CCn2c(=S)oc3ccccc32)cc1,40.7% (inactive)
17,Cc1ccc(C(=O)Nc2ccccc2N2CCCC2)cc1,21% (inactive)
18,CN1CCC(N(C)S(=O)(=O)c2ccc(Cl)cc2)CC1,-9.6% (inactive)
19,CCOc1ccccc1OCCN1CCCC1,-12.9% (inactive)
